Results on 13 molecules are retold here after PubChem BioAssay (NCI).

The structures appear in SMILES notation. About 83,000 compounds went through this panel and 20% of them were active in at least one assay; those are over-represented in the sample as a whole.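 Compound tested at a single concentration for 48 hours in 96-well plates; a percent growth value below 10 was scored as active.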 Values without a mark were called inactive. The source made the active and inactive calls.

Some test systems named below: DU-145 prostate; K-562 leukemia; MALME-3M melanoma; MDA-MB-231 breast; RXF 393 renal; SF-268 CNS; SF-295 CNS; SF-539 CNS; UACC-257 melanoma; M14 melanoma.
Assay in all cases: NCI-60 one-dose screen, 48 h (100 = growth as untreated, 0 = no growth, -100 = all killed)
Common to all, as to conditions: 10 µM unless noted

`CCN(CC)c1nc(SCc2ccccc2Cl)ncc1C`: the growth in the assay on DU-145 prostate was 109%; in the assay with K-562 leukemia, 97.7%; with MALME-3M melanoma, 115%; in the assay with MDA-MB-231 breast it was 80.3%; with RXF 393 renal it was 99.6%; in the assay with SF-268 CNS it was 113%. Further, the growth in the assay with SF-295 CNS is 97.3%; in the assay with SF-539 CNS it was 129%; in the assay on UACC-257 melanoma, 106%; in the assay on M14 melanoma, 114%.
As to `O=C(N/N=C/c1ccc(F)cc1)c1ccc(C(F)(F)F)nc1Nc1cccc(C(F)(F)F)c1`, the growth in the assay on DU-145 prostate was 17.9%; in the assay on K-562 leukemia, -6.25% (active); with MALME-3M melanoma, 2.96% (active); in the assay with MDA-MB-231 breast it was -11.5% (active); in the assay with RXF 393 renal, -10.7% (active); in the assay on SF-268 CNS, 9.8% (active). For the same molecule, the growth is -44.5% (active) with SF-295 CNS, -0.388% (active) in the assay with SF-539 CNS, -2.34% (active) in the assay on UACC-257 melanoma and 19.9% with M14 melanoma.
For `COc1ccc(N2CCC(=O)NC2=S)cc1`, the growth is 115% with DU-145 prostate; 107% in the assay on K-562 leukemia; 110% with MALME-3M melanoma; 102% in the assay with MDA-MB-231 breast; 109% in the assay with RXF 393 renal; 99.8% with SF-268 CNS. Further, the growth in the assay on SF-295 CNS is 100%; in the assay with SF-539 CNS, 99.4%; in the assay on UACC-257 melanoma it was 108%; in the assay on M14 melanoma, 98.7%.
With `CCN(CC)CCNC(=O)c1cn2ncnc(Oc3ccc(NC(=O)Nc4ccc(Cl)c(C(F)(F)F)c4)c(F)c3)c2c1C`, the growth in the assay on DU-145 prostate is 8.01% (active); with K-562 leukemia, -23% (active); in the assay with MALME-3M melanoma, -89.7% (active); in the assay on MDA-MB-231 breast, -82.5% (active); in the assay with RXF 393 renal, -44.9% (active); in the assay with SF-268 CNS, 43.1%. Also, the growth in the assay on SF-295 CNS was -52.8% (active); with SF-539 CNS, -79.8% (active); in the assay on UACC-257 melanoma, -57.4% (active); with M14 melanoma, -83.2% (active).
`Brc1ccc2[nH]cc(-c3nonc3-c3c[nH]c4ccccc34)c2c1`: the growth was 44.6% with DU-145 prostate; 10.4% with K-562 leukemia; 56.8% in the assay on MALME-3M melanoma; 11.6% in the assay with MDA-MB-231 breast; 77.6% in the assay on RXF 393 renal; 44.9% in the assay on SF-268 CNS. Further, the growth is 33.3% in the assay on SF-295 CNS, 59.9% with SF-539 CNS, 56.9% with UACC-257 melanoma and 24.7% in the assay on M14 melanoma.
In the case of `CNC(=O)c1c(NC(=O)c2ccc(C(F)(F)F)cc2)sc2c1CCC(=O)C2`, the growth in the assay on DU-145 prostate is 29%; in the assay on K-562 leukemia, 7.84% (active); in the assay with MALME-3M melanoma it was -9.54% (active); in the assay with MDA-MB-231 breast, -37.1% (active); in the assay with RXF 393 renal it was -7.89% (active); with SF-268 CNS, 9.61% (active). The growth in the assay on SF-295 CNS was -9.06% (active); in the assay with SF-539 CNS it was -58.6% (active); with UACC-257 melanoma, 1.26% (active); in the assay with M14 melanoma, -11.6% (active).
For the molecule `Cn1ccnc1C(=O)C(=O)Nc1ccc(CC(=O)Nc2ccccc2)cc1`, the growth with DU-145 prostate was 104%; in the assay with K-562 leukemia, 111%; in the assay on MALME-3M melanoma, 101%; with MDA-MB-231 breast it was 109%; in the assay on RXF 393 renal it was 102%; in the assay with SF-268 CNS, 96.7%. In addition, the growth with SF-295 CNS was 106%; with SF-539 CNS it was 99.4%; in the assay with UACC-257 melanoma it was 110%; with M14 melanoma it was 104%.
Take `COc1ccc(C2=Nc3c/c(=C\c4c(O)[nH]c5ccc(Cl)cc45)ccc3=N2)cc1`: the growth with DU-145 prostate was 73.2%; in the assay with K-562 leukemia, 19.4%; in the assay with MALME-3M melanoma, 40.8%; with MDA-MB-231 breast it was 42.7%; with RXF 393 renal it was -27.2% (active); with SF-268 CNS, 53.4%. In addition, the growth was 29.6% with SF-295 CNS, 59.9% in the assay on SF-539 CNS, 54% with UACC-257 melanoma and 27.6% in the assay on M14 melanoma.
Consider `O=C1/C(=C/c2ccc(-c3ccc(Br)cc3)o2)SC(=S)N1CCc1ccc(O)cc1`, for which the growth was 15.7% in the assay on DU-145 prostate; 3.25% (active) in the assay on K-562 leukemia; 73.5% with MALME-3M melanoma; 82.9% in the assay on MDA-MB-231 breast; 80.5% in the assay with RXF 393 renal; 44.4% in the assay with SF-268 CNS. Moreover, the growth in the assay with SF-295 CNS is 100%; in the assay on SF-539 CNS it was 86.5%; in the assay with UACC-257 melanoma, 77.4%; with M14 melanoma it was 50.9%.
Turning to `CCCNC(=O)Oc1ccc(/C(=C(/C)Cc2ccc(OC)cc2)c2ccc(OCCCN(C)C)cc2)cc1`, the growth is 94.9% with DU-145 prostate; 15.3% with K-562 leukemia; 82.9% in the assay on MALME-3M melanoma; 89.9% with MDA-MB-231 breast; 74.7% in the assay with RXF 393 renal; 84% in the assay on SF-268 CNS. In addition, the growth in the assay with SF-295 CNS was 88.2%; in the assay on SF-539 CNS, 97.8%; in the assay with UACC-257 melanoma, 99.2%; in the assay with M14 melanoma, 71.8%.
In the case of `C1=C(N2CCCC2)CCC1`, the growth in the assay on DU-145 prostate is 108%; with K-562 leukemia, 120%; with MALME-3M melanoma, 100%; with MDA-MB-231 breast, 98.8%; in the assay with RXF 393 renal, 93.1%; in the assay on SF-268 CNS it was 107%. The growth in the assay on SF-295 CNS is 104%; in the assay on SF-539 CNS, 87.4%; with UACC-257 melanoma it was 89.8%; in the assay with M14 melanoma it was 96.2%.
`CN1C(=O)/C(=C/c2cn(-c3ccccc3)nc2-c2ccccc2)SC1=S`: the growth in the assay with DU-145 prostate was 105%; in the assay on K-562 leukemia, 92.6%; in the assay with MALME-3M melanoma it was 114%; with MDA-MB-231 breast, 92.8%; in the assay on RXF 393 renal, 110%; in the assay on SF-268 CNS, 104%. For the same molecule, the growth in the assay on SF-295 CNS was 89.6%; with SF-539 CNS, 99.5%; in the assay with UACC-257 melanoma, 106%; in the assay with M14 melanoma, 103%.
In the case of `COC(=O)/C=C1/SC(=Nc2ccc(C)cc2)N(CCc2c[nH]c3ccc(O)cc23)C1=O`, the growth was 26.9% in the assay on DU-145 prostate; 11.8% in the assay on K-562 leukemia; 77.4% with MALME-3M melanoma; 59.3% with MDA-MB-231 breast; 47.7% in the assay on RXF 393 renal; 56.3% in the assay on SF-268 CNS. Besides, the growth is 76.8% in the assay on SF-295 CNS, 42.9% with SF-539 CNS, 50.2% in the assay with UACC-257 melanoma and 34.1% with M14 melanoma.
